Compound activity as filed in PubChem BioAssay.
PrPC TRFRET: reduces human prion protein on the cell surface; P04156; cell surface PrPC, TR-FRET read-out; inhibition, % at 13.8 µM; hit rate 0.43% among 370,000; AID 720596; in the data active = inhibition above about 24%; note: 0% = median of the test wells and 100% = reference compound wells
PfHsp40 rescue: rescue of PfHsp40-mediated yeast toxicity | S. cerevisiae expressing PfHsp40, growth rescue, ATP luminescence | growth rescue, % at 12.5 µM | hit rate 0.68% among 340,000; in the data active = growth rescue above about 28%, passing the limit was not always enough; inconclusive = no clear call, values can overlap the other calls;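 note: yeast W303a lacking pdr1 and pdr3 grown in galactose medium; growth measured after three days at 30 °C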
BJeLR viability: BJeLR cell viability loss | BJeLR (HRASV12) viability, CellTiter-Glo ATP luminescence, 48 h | inhibition, % (test concentration not listed) | hit rate 0.17% among 300,000 | AID 1554; in the data active = inhibition above about 50%; inconclusive = no clear call, values can overlap the other calls
GDH-TPI counter: inhibits GDH-TPI coupling enzymes, artifact for Mtb FBA screen; AID 588335; hit rate 1.2% among 360,000; inhibition, % at 4.8 µM; GDH-TPI coupled enzyme counterscreen, NADH absorbance; in the data active = inhibition above about 30%;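 note: 0% = DMSO wells and 100% = wells lacking the enzyme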
FBA Mtb inh: Mtb fructose-bisphosphate aldolase inhibition. P9WQA3. purified M. tuberculosis FBA, fluorescence read-out. inhibition, % at 1 µM. hit rate 2.3% among 360,000. AID 588726; in the data active = inhibition above about 27%;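 note: 0% = vehicle and 100% = reference inhibitor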
Target sequence (P9WQA3 whole entry, looked up): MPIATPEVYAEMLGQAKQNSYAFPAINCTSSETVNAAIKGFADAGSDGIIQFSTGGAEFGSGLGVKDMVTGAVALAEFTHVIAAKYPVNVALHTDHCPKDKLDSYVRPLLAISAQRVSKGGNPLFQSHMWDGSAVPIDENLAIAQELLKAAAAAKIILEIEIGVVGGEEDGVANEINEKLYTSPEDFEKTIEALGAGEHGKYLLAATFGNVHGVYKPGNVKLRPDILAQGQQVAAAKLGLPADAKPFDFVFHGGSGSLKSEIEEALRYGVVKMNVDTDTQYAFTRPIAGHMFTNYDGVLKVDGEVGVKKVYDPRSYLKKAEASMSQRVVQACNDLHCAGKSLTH
PrP 5UTR inh: suppresses PrP 5' UTR mRNA reporter expression. hit rate 0.35% among 340,000. inhibition, % (concentration not given with the values). cell-based PrP 5' UTR mRNA reporter, plate reader; in the data active = inhibition above about 52%; note: 0 = median of the neutral control wells
Active calls of the source: *; ? = inconclusive; · = no result given; + = active, no number. Compounds with a hit are over-represented: about 4.5% of the library has one in this group of screens.

SMILES	PrPC TRFRET	PfHsp40 rescue	BJeLR viability	GDH-TPI counter	FBA Mtb inh	PrP 5UTR inh
CCOc1ccc(/C=N/NC(=O)c2[nH]ncc2Br)c(O)c1	10	-1	10	25	11	-25
O=C(O)c1ccc2[nH]c3c(c2c1)CCCC3	10	35*	3	7	4	7
C/C(=N\Nc1nc2ccccc2s1)c1ccc(Br)s1	-4	145*	14	1	1	-53
CC(c1ccon1)N(C)Cc1cn(C)nc1-c1cccc(Cl)c1 (stereo unspecified)	6	79*	1	9	6	-9
COc1ccc(/C=N/NC(=O)c2nnn(-c3nonc3N)c2-c2cccs2)c(OC)c1	0	-2	-9	46*	-1	-36
N#CC1=C(N)C(C#N)(C#N)C2(C(=O)Nc3ccccc32)C2CCCC=C12 (stereo unspecified)	0	30*	-14	6	-1	-40
O=C(NN=Cc1c(F)cccc1F)c1ccccc1NS(=O)(=O)c1cccs1	3	1	·	9	6	-14
CCCC/C=C1/[C@@H](c2ccc(Cl)cc2)N(Cc2ccc3c(c2)OCO3)C2=N[C@@H](c3ccccc3)CC(=O)N21	1	·	·	·	·	·
O=C(c1cc(Cl)cc(Cl)c1)N1CC[C@H]2[C@H](CCCN2Cc2ccccc2)C1	0	·	·	·	·	·
O=c1[nH]c2ccccc2nc1Cc1ccc(Cl)cc1	6	0	-6	8	1	-9
COc1ccc(C(=O)N/C(=C/c2ccccc2F)C(=O)NCCN2CCOCC2)cc1OC	3	0	9	4	3	-8
Nc1ccc2c(C(F)(F)F)cc(C(F)(F)F)nc2n1	-5	-1	-1	12	+	-27
COC1=C/C(=C/c2c(O)c(C#N)c3ccccn23)C=CC1=O	-5	0	8	44*	8	2
CC1=C/C(=N\OS(=O)(=O)c2ccccc2)C(C(C)C)=CC1=O	·	46*	·	1	3	-8
C=CCNC(=O)CN(C(=O)Cc1ccc(Cl)nc1)c1cccc(Br)c1	2	·	·	·	·	·
CCOP(=O)(OCC)C(NC(=O)/C=C/c1ccc(OC)cc1)c1ccccc1 (stereo unspecified)	0	1	0	3	0	-12
CC(C)N1CC=C2C(C#N)=C(N)C(C#N)(C#N)C(c3ccccc3)C2C1 (stereo unspecified)	-16	1	0	1	+	13
O=C(Cn1cc(COc2ccc3ccc(=O)oc3c2)nn1)c1ccc(O)cc1	13	0	·	41*	7	-12
COc1ccccc1NC(=O)C(C)OC(=O)C1COc2ccccc2O1 (stereo unspecified)	-2	-1	·	-3	-1	-9
CCCCN1Cc2c(nc3cc(-c4ccco4)[nH]n3c2=O)C1=O	-2	0	-8	6	143*	-2
C[C@]12c3[nH]c4cc(-c5ccco5)ccc4c3CCN1C(=O)[C@@H](CC(=O)NCCC1=CCCCC1)C[C@@H]2C(=O)N1CCOCC1	·	0	·	5	15	-15
CCCCC(=O)NC(=S)NNC(=O)CCc1ccccc1	0	337*	-9	10	0	6
Cc1ccc(Cl)cc1-n1c(SCC(=O)NCCC2=CCCCC2)nc2n[nH]c(C)c2c1=N	-5	0	3	11	1	-9
CCCc1cc(-c2n[nH]c(=S)n2-c2cccc(C)c2)cs1	11	68*	2	10	6	-23
c1ccc(Cn2c(SC3CCCCC3)nnc2-c2cccnc2)cc1	-3	·	·	·	·	·
SMILES	PrPC TRFRET	PfHsp40 rescue	BJeLR viability	GDH-TPI counter	FBA Mtb inh	PrP 5UTR inh
Cc1ccc(C2=N/C(=C\N(C)C)C(=O)O2)cc1	-3	0	-11	45*	0	·
N#CC(c1ccc(O)cc1)N1CCOCC1 (stereo unspecified)	0	1	7	31*	-1	-9
COc1cc(/C=N/NC(=O)c2cnccn2)ccc1O	-9	-1	4	34*	-4	6
O=C1NCCOc2ccccc21	7	·	·	·	·	·
CCc1cc2c(=O)c(-c3nc4ccccc4n3C)coc2c(CN2CCCC(C)C2)c1O (stereo unspecified)	-4	2	0	34*	11	5
Cc1ccc(S(=O)(=O)N2CCN(C(=O)COC(=O)COc3ccccc3C(C)C)CC2)c(C)c1	4	1	·	14	6	-11
CNS(=O)(=O)c1cc(Cl)ccc1Sc1ccccc1C(=O)O	0	-1	-4	-3	0	-58
CSc1ccccc1NC(=O)Nc1cccc(Cl)c1	17	1	1	1	-3	-19
CCCCC(=O)N1CCN(C(=O)c2ccc3c(c2)nc(C)n3C2CCCC2)CC1	3	·	·	·	·	·
O=C(O)c1cccc(Nc2nc3ccccc3nc2NS(=O)(=O)c2ccccc2)c1	-2	-1	·	20	21	-22
O=[N+]([O-])c1ccc(Cl)c(NC2=NCCCCC2)c1	-10	-2	0	0	-2	-6
O=C(Nc1nccs1)c1ccc(-c2ccc(F)cc2)o1	13	6	7	18	4	-61
O=C(OC12CCCN(C1)/C(=C/c1ccncc1)C2)c1ccco1 (stereo unspecified)	7	·	·	·	·	·
Cc1cccc(CN2C(=O)N/C(=C/c3cc(C)n(-c4cc(C)ccn4)c3C)C2=O)c1	·	1	7	31*	1	-26
Cc1nc2ccc(NC(=O)Cc3ccc4c(c3)OCCO4)cc2s1	3	769*	1	3	1	6
CCC(=O)NC(c1ccco1)c1cc(Cl)c2cccnc2c1OC (stereo unspecified)	-6	-1	·	-4	0	-24
CCOc1ncccc1C(=O)Nc1nc(SC)ns1	-4	2	-4	5	4	-35
CCCCN(CCCC)CCn1cnc2c([nH]c3ccc(OC)cc32)c1=O	-5	-1	8	15	19	-51
CCOC(=O)[C@@H](C)N1[C@@H](C)[C@H](c2ccccc2)Oc2ccc(Cl)cc2S1(=O)=O	1	·	·	·	·	·
O=C1CS/C(=C/C(=O)c2ccccc2)N1	-2	-1	20	44*	-3	-30
O=c1c2[nH]c3ccc(Cl)cc3c2ncn1CCN1CCCCC1	-6	0	3	-3	2	-19
COc1ccc(CCn2c(=N)c(C(=O)NCc3ccco3)cc3c(=O)n4ccccc4nc32)cc1	-57	1	0	-1	7	-10
CCCCC[C@H]1CCCCC[C@@H](O)C[C@@H](O)[C@@H](O)/C=C/C(=O)O1	-5	·	·	·	·	·
COC(=O)[C@H]1C[C@@]2(N3CCCCC3)c3ccccc3N[C@H]2N1S(=O)(=O)c1ccc([N+](=O)[O-])cc1	-18	·	·	·	·	·
CC(=O)c1ccccc1NC(=O)COC(=O)CSCC(=O)Nc1cc(C)on1	4	1	13	-2	1	-21
CC(=O)N=c1c(C#N)cc2c(=O)n3ccccc3nc2n1CCCOC(C)C	-12	·	2	4	+	·
